# Tests used:
# [1] = tested on: HIPK3
# [2] = tested on: T1, LOK
# T1 construct: gene STK10
# [3] = tested on: HUNK
# [4] = tested on: T2, IKK-alpha
# T2 construct: gene CHUK
# [5] = tested on: LTK
# [6] = tested on: T3, IKK-beta
# T3 construct: gene IKBKB
# [7] = tested on: INSR
# [8] = tested on: JAK1(JH1domain-catalytic)
# [9] = tested on: JAK2(JH1domain-catalytic)
# [10] = tested on: T4, JNK3
# T4 construct: gene MAPK10
# [11] = tested on: LIMK1
# [12] = tested on: LYN
# 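Also: kd values determined as follow-up on hits from a single-replicate KINOMEscan panel screen.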
compound,measurement,setting,value
Cc1nnc(-c2ccc3occ(-c4ccc(S(C)=O)cc4)c3c2)[nH]1 (centres unmarked),Kd,[1],0.34 µM
same,Kd,[2],> 10 µM
Cc1c(O)cccc1Nc1ccnc2ccc(C(F)(F)F)cc12.Cl [GW466413],Kd,[3],> 10 µM
O=C1NC(=O)C(N2CCc3ccccc32)=C1c1ccccc1Cl [SB-373598],Kd,[4],> 10 µM
same,Kd,[5],> 10 µM
O=S(=O)(c1ccc(-c2ccnc3[nH]ccc23)cc1)N1CCCC1 [GSK846226],Kd,[6],0.27 µM
CC(C)(C)c1ccc(C(=O)Nc2cn3cc(Cl)ccc3n2)cc1,Kd,[6],> 10 µM
COc1cc2ncnc(Nc3ccc4nc(-c5ccccc5)[nH]c4c3)c2cc1OC.Cl [GW282450],Kd,[7],> 10 µM
Cc1cc(N2Cc3ccccc3C2)nc(Nc2ccc(S(=O)(=O)N3CCOCC3)cc2)n1.Cl [GSK1669917],Kd,[7],> 10 µM
Cc1c(Cn2ccn3c(=O)cc(N4CCOCC4)nc23)cccc1C(F)(F)F [GSK2289044],Kd,[8],> 10 µM
CSc1nn2c(=O)cc(N3CCOCC3)nc2n1Cc1cccc(C(F)(F)F)c1C [GSK2363608],Kd,[9],> 10 µM
COC(=O)c1c(-c2ccccc2)c2cc(OC)ccc2c(=O)n1Cc1ccccc1,Kd,[10],0.11 µM
COc1ccc(C2=C(Nc3cccc(C(=O)O)c3)C(=O)NC2=O)cc1 [SB-390765],Kd,[11],> 10 µM
Cn1ccc2ncnc(Oc3cccc(C(=O)Nc4ccccc4)c3)c21,Kd,[11],> 10 µM
Nc1ncnc2[nH]c(-c3ccccc3)nc12 [AH5015],Kd,[5],> 10 µM
O=C(O)COc1ncnc2cc(-c3ccc4[nH]ncc4c3)sc12,Kd,[5],> 10 µM
O=c1cc(N2CCOCC2)nc2n(Cc3cccc(Cl)c3Cl)ccn12 [GSK2286295],Kd,[12],> 10 µM

# Source: paper PMC5540273 (PLoS ONE, 2017)
